Assay results published in PubChem BioAssay AID588676 (Johns Hopkins Ion Channel Center, 2011).
The campaign covered roughly 310,000 compounds. About 3,900 (1.3%) were called active. This is one part of a sample in which actives are shown more often than they occur.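 The calls were made as follows: active = calcium-response B-score plate-corrected more than 3 library SD below zero, starting fluorescence within 5 deviations, no agonist response on first addition; inactive = the rest.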

The compounds below were run against Mas-related G-protein coupled receptor member X1 (Homo sapiens) (UniProt Q96LB2) (assay: antagonists of human MrgX1 receptor, primary screen, HEK293 cells, Fluo-4 calcium flux (AID 588676;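 as to B-score: peak minus trough fluorescence over baseline after final BAM8-22 challenge near maximal dose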)). Conditions: Fluo-4, BAM8-22 antagonism, at 10 µM; active compounds read low.
Chain of Mas-related G-protein coupled receptor member X1 (Homo sapiens) (Q96LB2 whole entry, looked up): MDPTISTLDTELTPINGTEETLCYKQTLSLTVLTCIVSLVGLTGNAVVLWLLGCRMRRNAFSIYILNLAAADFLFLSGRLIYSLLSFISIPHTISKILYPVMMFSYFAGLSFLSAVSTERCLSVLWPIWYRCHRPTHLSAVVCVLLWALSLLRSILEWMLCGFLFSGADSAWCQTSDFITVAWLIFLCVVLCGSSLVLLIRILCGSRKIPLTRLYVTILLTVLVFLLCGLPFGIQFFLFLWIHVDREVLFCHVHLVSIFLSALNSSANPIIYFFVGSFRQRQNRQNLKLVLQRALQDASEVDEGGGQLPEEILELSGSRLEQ

Structure (SMILES) | B-score
CCc1ccc(OC(C)C(=O)Nc2ccc(S(=O)(=O)Nc3cc(C)on3)cc2)cc1 (configuration not stated) | inactive
Cc1ccc(Nc2cc(=O)n(C3CCCCC3)c(=O)[nH]2)cc1C | inactive
COc1ccc(CC(=O)c2ccc(O)cc2O)cc1OC | inactive
Clc1ccc(Nc2ccc3ccccc3n2)cc1 | inactive
O=c1[nH]snc1-c1c(Cl)cccc1Cl | inactive
C=CCn1c(=O)c2ccccc2n2c(SCC(=O)N3CCCc4ccccc43)nnc12 | inactive
Cc1cccc(OCC(=O)NC(=S)Nc2ccccc2N2CCOCC2)c1 | inactive
Cc1cc(OC(C)C(=O)Nc2ccc(S(=O)(=O)Nc3onc(C)c3C)cc2)cc(C)c1Cl (configuration not stated) | inactive
COc1ccc(C(=O)CSc2n[nH]c(N)n2)cc1 | -4.92 (active)
COC(=O)c1sc(-c2ccc(C(C)(C)C)cc2)cc1NC(=O)/C=C/C(=O)O | -9.91 (active)
S=C(NCc1ccc(Cl)cc1)NC12CC3CC(CC(C3)C1)C2 | -5.44 (active)
O=C(Nc1ncccc1O)c1ccc(S(=O)(=O)N2CCCC2)cc1 | inactive
COc1ccc(C(=O)Nc2c(N)nc(SCC(=O)N3CCC(C)CC3)[nH]c2=O)cc1OC | -5.91 (active)
CCN(CC(=O)Nc1cc(Cl)ccc1C)C(=O)Cn1c(=O)cnc2ccccc21 | inactive
CCOC(=O)c1c(NC(=O)CSc2cn(CC)c3ccccc23)sc2c1CCC2 | -6.48 (active)
Cc1ccc(C)c(NC(=O)C2Cc3ccccc3CN2C(=O)OCc2ccccc2)c1 (configuration not stated) | inactive
COc1ccc(-c2cc(C(F)(F)F)nc(SCCC(=O)NCc3ccco3)n2)cc1 | inactive
COc1ccc2cc(-c3[nH]ncc3CNCCn3nc(C)cc3C)ccc2c1 | inactive
O=C(NCc1ccc2c(c1)OCO2)c1sccc1Br | inactive
Clc1ccc(CN2CCN(/N=C/c3cccnc3)CC2)cc1 | inactive
CCOC(=O)Nc1ccc2c(c1)N(C(=O)CN1CCN3CCCC3C1)c1ccccc1CC2 (configuration not stated) | inactive
CCOC(=O)c1c(NC(=O)C(C)Sc2c[nH]c3ccccc23)sc2c1CCC2 (configuration not stated) | inactive
O=c1[nH]n2c(=O)c3c([nH]c2c1N=Nc1ccccc1)CCC3 | inactive

Structure (SMILES) | B-score
COc1ccc(NC(=S)Nc2ccc(S(N)(=O)=O)cc2)c(C)c1 | inactive
O=C(CSc1nnc2n1CCCN2)c1ccccc1 | inactive
CCOCCCn1c(NN)nc2ccccc2c1=O | inactive
O=C(Nc1ccc(Br)cc1)c1cc(S(=O)(=O)Nc2ccccn2)ccc1Cl | inactive
CCN(CC)c1ccc(C2C3CCCCC3(O)CCN2CC(=O)Nc2ccccc2)cc1 (configuration not stated) | -5.44 (active)
CCOC(=O)CNC(=O)CSc1nnc(COc2ccc(Cl)cc2)n1CC | inactive
Nc1ccc2nc3c(=O)[nH]c(=S)[nH]c3nc2c1 | inactive
CCOc1ccc(C(=O)NC2CCN(S(=O)(=O)CC)CC2)cc1 | -5.83 (active)
Cc1cc(=O)oc2cc(NC(=O)C(C)Oc3ccccc3)ccc12 (configuration not stated) | inactive
CCOC(=O)N1CCN(C(=O)COc2ccc(Br)cc2)CC1 | inactive
Cc1cccc(NC(=O)N(Cc2cc3cc(C)cc(C)c3[nH]c2=O)CC2COCCO2)c1 (configuration not stated) | inactive
CC1Cc2ccccc2N1C(=O)CSc1nnc(-c2ccc(S(=O)(=O)N3CCCC3)cc2)n1C (configuration not stated) | inactive
Cc1nc2ccccc2nc(C)c1=NOCc1ccc(Cl)cc1Cl | inactive
CC1(C)Cc2cccc(OCC(=O)N3CCN(c4ccc([N+](=O)[O-])cc4)CC3)c2O1 | inactive
O=C(c1c(F)cccc1Cl)N1CCN(S(=O)(=O)c2ccc3c(c2)OCCCO3)CC1 | inactive
Cc1cccc(NC(=O)COc2ccccc2C)n1 | -4.62 (active)
Oc1cc(O)c2c(c1)OC(c1ccc(O)c(O)c1)C(O)C2 (configuration not stated) | inactive
COc1ccc(N2CC(NS(=O)(=O)c3ccc4ccccc4c3)CC2=O)cc1 (configuration not stated) | inactive
Cc1ccc2nc(-c3ccc(NC(=O)CN(C)S(=O)(=O)c4ccccc4)cc3)sc2c1 | -4.7 (active)
CCCCOC(=O)CNc1nnc(SCC(=O)OCC)[nH]c1=O | -10.5 (active)
CN(c1ccccc1)S(=O)(=O)c1ccc(Cl)c(C(=O)OCC(=O)N2CCOCC2)c1 | inactive
COc1cc(CCC(=O)OCC(=O)Nc2cccc(S(N)(=O)=O)c2)cc(OC)c1OC | inactive
O=c1[nH]c(=O)c2nc3ccccc3nc2[nH]1 | -4.56 (active)

Structure (SMILES) | B-score
CCOC(=O)C1=C(O)/C(=C/c2ccc(OCC(=O)Nc3ccc(C)cc3)cc2)N=C1C | inactive
CCOc1ccc(C(=O)N(Cc2ccc(N(C)C)cc2)C2CCS(=O)(=O)C2)cc1 (configuration not stated) | inactive
Cc1ccc(S(=O)(=O)NNC(=O)/C=C/c2cccc(F)c2)cc1 | inactive
CCOc1ccc(NC(=O)COc2ccc(C(=O)N3CCC(C(N)=O)CC3)cc2OC)cc1 | -8.23 (active)
CN1CCN(NC(=O)Nc2ccc(Br)cc2)CC1 | inactive
O=C(Cc1ccc(Br)cc1)N1CCN(c2ccccn2)CC1 | inactive
COC1=CCC2([N+](=O)[O-])CN(CC(=O)O)CC1([N+](=O)[O-])C2 (configuration not stated) | -5.87 (active)
CCc1ccc(-c2cc3c(=O)n(CC(=O)NCCCN4CCN(Cc5ccccc5)CC4)nc(C)n3n2)cc1 | inactive
Cc1nc(-c2ccc(F)cc2)c(CC(=O)N2CCN(S(=O)(=O)c3ccc(F)cc3)CC2)s1 | inactive
Cc1ccc2oc(=O)c3cnn(CC(=O)N4CCCCCC4)c3c2c1 | inactive
O=c1[nH]c(N2CCOCC2)nc2ccccc12 | inactive
CCc1cc(=O)oc2cc(C)cc(OC(C)C(=O)O)c12 (configuration not stated) | inactive
N#CC1=C(N)Oc2c(ccc3cccnc23)C1c1ccncc1 (configuration not stated) | inactive
COc1cc(C2/C(=C(\O)c3ccc4c(c3)CC(C)O4)C(=O)C(=O)N2Cc2ccco2)ccc1O (configuration not stated) | -5.81 (active)
COc1cccc2sc(N(CCCN(C)C)C(=O)CCS(=O)(=O)c3ccccc3)nc12 | inactive
COc1ccc(C(C)NC(=S)NC2CCCCC2)cc1OC (configuration not stated) | inactive
Cc1cc(N2CCOCC2)nc2ccc(NC(=S)N3CCN(Cc4ccccc4)CC3)cc12 | inactive
C/C(=N\NC(=O)Cc1ccc(Br)cc1)c1cccnc1 | inactive
Cc1cc(C)c(S(=O)(=O)NCC2CCC(C(=O)NCc3ccc4c(c3)OCO4)CC2)c(C)c1 (configuration not stated) | inactive
CCN1C(=O)[C@H]2[C@@H](c3ccc(SC4CCCCC4)c(OC)c3)N[C@@](Cc3ccccc3)(C(=O)OC)[C@H]2C1=O | inactive
COc1ccc(NC(=O)c2ccco2)cc1NC(=O)c1ccc(C#N)cc1F | inactive
